Measured values taken from PubChem BioAssay (Tox21).
Values joined by “and” are separate entries in the source; they are usually repeats but may differ in a detail not shown here. Equal values may be shown once. Inconclusive results are not listed. Active and inactive are the calls of the source. Unless noted, calls come from the whole dose curve; as a rule, active = well fitted curve in the direction sought with a large enough effect in the repeat runs; inconclusive = weak or mixed curves; inactive = no such curve, though single readings can be large; an effect the other way counts as inactive or inconclusive.

What was measured:
[1] = A CellTox Green Cytotoxicity Assay to monitor cytotoxicity in HEK293 cells - 32 hour (AID 1224881); note: nearly all actives have a fitted effect of over 40% in size
Summary of the method: (§1)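 Nonlytic real-time cytotoxicity: HEK293 + CellTox Green reagent plated, 5 h preincubation, pintool compound addition (23 nL in DMSO), 37 C for 40 h, fluorescence measured at successive time points.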

[2] = A CellTox Green Cytotoxicity Assay to monitor cytotoxicity in HepG2 cells - 0 hour (AID 1224882); note: nearly all actives have a fitted effect of over 35% in size
Summary of the method: (§2)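 Read-out is fluorescence of a cyanine dye excluded from live cells that stains DNA of dead HepG2 cells, with signal proportional to cytotoxicity. Plates were read at 0, 8, 16, 24, 32 and 40 h after compound addition.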

[3] = A CellTox Green Cytotoxicity Assay to monitor cytotoxicity in HepG2 cells - 32 hour (AID 1224883); note: nearly all actives have a fitted effect of over 50% in size
Summary of the method: as §2

[4] = A CellTox Green Cytotoxicity Assay to monitor cytotoxicity in HEK293 cells - 8 hour (AID 1224884); note: nearly all actives have a fitted effect of over 35% in size
Summary of the method: as §1

[5] = qHTS RealTime-Glo MT Cell Viability Assay in HepG2 cells - 16 hour (AID 1224885); note: nearly all actives have a fitted effect of over 50% in size
Summary of the method: (§3)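 Cells + NanoLuc/prosubstrate dispensed (600 cells/well) → 5 h at 37 C/5% CO2 → compounds in DMSO transferred → 40 h incubation at 37 C, luminescence read at 0, 8, 16, 24, 32, 40 h.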

[6] = qHTS RealTime-Glo MT Cell Viability Assay in HEK293 cells - 24 hour (AID 1224886); note: nearly all actives have a fitted effect of over 50% in size; note: potency is the fitted concentration of half-maximal effect
Summary of the method: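 Tox21 10K qHTS, HEK293, 600 cells/well, RealTime-Glo reagent co-dispensed with cells; 5 h preincubation, compound by pintool, 37 C, luminescence at 0–40 h.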

[7] = qHTS RealTime-Glo MT Cell Viability Assay in HEK293 cells - 8 hour (AID 1224887); note: top concentration of the series differs between compounds; nearly all actives have a fitted effect of over 50% in size
Summary of the method: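 Cells were seeded together with NanoLuc luciferase and a prosubstrate that viable cells reduce to a luciferase substrate. After a 5 h incubation at 37 C/5% CO2, compounds were added and luminescence was measured repeatedly during 40 h of treatment.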

[8] = A CellTox Green Cytotoxicity Assay to monitor cytotoxicity in HEK293 cells - 16 hour (AID 1224888); note: nearly all actives have a fitted effect of over 35% in size
Summary of the method: as §1

[9] = qHTS RealTime-Glo MT Cell Viability Assay in HepG2 cells - 0 hour (AID 1224889); note: nearly all actives have a fitted effect of over 50% in size
Summary of the method: as §3

[10] = A CellTox Green Cytotoxicity Assay to monitor cytotoxicity in HepG2 cells - 8 hour (AID 1224890); note: nearly all actives have a fitted effect of over 45% in size
Summary of the method: as §2

[11] = qHTS assay to identify small molecule antagonists of the estrogen receptor alpha (ER-alpha) signaling pathway using the BG1 cell line in the presence of 0.1 nM 17-beta-estradiol - cell viability counter screen (AID 1259241); note: nearly all actives have a fitted effect of over 40% in size
Summary of the method: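 Measures cytotoxicity alongside the ER-alpha antagonist readout: VM7Luc4E2 cells, charcoal-stripped serum, 0.1 nM 17beta-estradiol final, 22 hr compound incubation at 37C, CellTiter-Fluor fluorescence.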

[12] = qHTS assay to identify small molecule antagonists of the androgen receptor (AR) signaling pathway using the MDA cell line in the presence of 0.5 nM R1881 - cell viability counter screen (AID 1259242); note: nearly all actives have a fitted effect of over 45% in size
Summary of the method: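 Counter screen for cytotoxicity run in the same wells as the AR antagonist reporter screen: MDA-kb2 cells were treated 16 hr with test compounds and 0.5 nM R1881, then live-cell protease activity was measured by fluorescence.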

[13] = molecular target: Androgen receptor (Homo sapiens) (UniProt P10275); experiment: qHTS assay to identify small molecule antagonists of the androgen receptor (AR) signaling pathway using the MDA cell line in the presence of 0.5 nM R1881 (AID 1259243); note: nearly all actives have a fitted effect of over 50% in size
Summary of the method: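 Luciferase luminescence is the read-out: compounds are tested for suppressing 0.5 nM R1881-driven MMTV reporter activity in MDA-kb2 cells after 16 hr at 37C.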

[14] = qHTS assay to identify small molecule HDAC inhibitors (AID 1259364); note: nearly all actives have a fitted effect of over 45% in size; note: potency is the fitted concentration of half-maximal effect
Summary of the method: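 Luminescence from a cell-permeant luminogenic class I/II HDAC substrate reports endogenous deacetylase activity in intact HCT-116 cells treated with compounds for 2 h.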

[15] = qHTS assay to identify small molecule HDAC inhibitors - cell viability counter screen (AID 1259365)
Summary of the method: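 Following a 2hr exposure of overnight-plated wild-type HCT-116 cells to DMSO-delivered compounds, CellTiter-Glo was added and luminescence recorded after 30min at room temperature.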

[16] = qHTS assay to identify small molecule agonists of the sonic hedgehog signaling (Shh) pathway - cell viability counter screen (AID 1259366); note: nearly all actives have a fitted effect of over 50% in size; note: potency is the fitted concentration of half-maximal effect
Summary of the method: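 After a 4hr attachment at 37C, NIH/3T3 cells bearing an integrated Gli1-driven luciferase reporter were dosed with compounds. Treatment lasted 24hr, with the final hour including CellTiter-Fluor for a fluorescence viability measurement.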

[17] = qHTS assay to identify small molecule antagonists of the sonic hedgehog signaling (Shh) pathway - cell viability counter screen (AID 1259367); note: nearly all actives have a fitted effect of over 55% in size; note: potency is the fitted concentration of half-maximal effect
Summary of the method: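 NIH/3T3-derived Gli1-Luc reporter cells (2,000 per well) rested 4 hr at 37 C, then received DMSO compounds plus conditioned medium. After 23 hr of treatment, CellTiter-Fluor was added for 1 hr at 37C and fluorescence read.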

[18] = qHTS assay to identify small molecule agonists of the sonic hedgehog signaling (Shh) pathway (AID 1259368; calls by dose curve; note: nearly all actives have a fitted effect of over 15% in size; note: potency is the fitted concentration of half-maximal effect)
Summary of the method: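 3T3Gli1-Luc (NIH/3T3 clone, stable Gli1-Luc); 4 hr pre-incubation, then cpd in DMSO 24 hr, 37 C/5% CO2; luciferase reagent 30 min RT; luminescence.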

[19] = molecular target: Estrogen receptor (Homo sapiens) (UniProt P03372); experiment: qHTS assay to identify small molecule antagonists of the estrogen receptor alpha (ER-alpha) signaling pathway using the BG1 cell line in the presence of 0.1 nM 17-beta-estradiol (AID 1259244); note: nearly all actives have a fitted effect of over 50% in size
Summary of the method: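 Cells: VM7Luc4E2, endogenous ER-alpha, 4x ERE-luc stable. Pre-culture 5 d, phenol red-free, charcoal-stripped FBS. Plated 24 h, compound + E2 0.1 nM final, 22 h 37C/5% CO2. Readout ONE-Glo luminescence.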

[20] = qHTS assay to identify small molecule phospholipidosis (PLD) inducers (AID 1259344; active = well fitted curve in the direction sought with a large enough effect; an effect the other way counts as inactive or inconclusive)
Summary of the method: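 HepG2 cells on collagen I, attached 4 h at 37 C, were co-treated with compound and LipidTOX Red dye for 24 h at 37 C, then fixed with paraformaldehyde plus Hoechst 33342 and imaged by high-content microscopy for phospholipid accumulation.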
% is set by controls: 0 for no effect and ±100 for the full control effect.

Androgen receptor (Homo sapiens), sequence (P10275 whole entry, looked up): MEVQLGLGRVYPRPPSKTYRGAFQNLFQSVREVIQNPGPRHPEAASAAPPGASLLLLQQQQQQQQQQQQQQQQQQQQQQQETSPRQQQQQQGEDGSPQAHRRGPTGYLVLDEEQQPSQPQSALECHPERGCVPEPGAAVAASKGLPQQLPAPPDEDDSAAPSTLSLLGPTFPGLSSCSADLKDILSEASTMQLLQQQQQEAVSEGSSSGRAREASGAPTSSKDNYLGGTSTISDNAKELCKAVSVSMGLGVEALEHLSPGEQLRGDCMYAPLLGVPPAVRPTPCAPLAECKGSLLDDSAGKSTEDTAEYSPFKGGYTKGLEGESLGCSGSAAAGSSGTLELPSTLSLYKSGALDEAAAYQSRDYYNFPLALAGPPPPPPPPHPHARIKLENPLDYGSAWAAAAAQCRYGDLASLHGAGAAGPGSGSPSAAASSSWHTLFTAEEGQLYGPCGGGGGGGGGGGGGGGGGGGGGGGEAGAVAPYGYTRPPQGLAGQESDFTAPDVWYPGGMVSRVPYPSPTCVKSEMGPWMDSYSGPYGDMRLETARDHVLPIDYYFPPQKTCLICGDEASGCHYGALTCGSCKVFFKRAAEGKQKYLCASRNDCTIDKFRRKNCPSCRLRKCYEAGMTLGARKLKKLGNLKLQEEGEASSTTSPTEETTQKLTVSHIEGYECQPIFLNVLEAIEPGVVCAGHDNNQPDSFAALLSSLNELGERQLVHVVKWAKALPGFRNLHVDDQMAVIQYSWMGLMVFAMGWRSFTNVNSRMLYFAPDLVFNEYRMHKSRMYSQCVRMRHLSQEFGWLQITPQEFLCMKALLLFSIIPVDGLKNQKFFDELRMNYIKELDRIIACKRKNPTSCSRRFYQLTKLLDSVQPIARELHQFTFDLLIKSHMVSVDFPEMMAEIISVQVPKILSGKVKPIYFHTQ
Estrogen receptor (Homo sapiens), sequence (P03372 whole entry, looked up): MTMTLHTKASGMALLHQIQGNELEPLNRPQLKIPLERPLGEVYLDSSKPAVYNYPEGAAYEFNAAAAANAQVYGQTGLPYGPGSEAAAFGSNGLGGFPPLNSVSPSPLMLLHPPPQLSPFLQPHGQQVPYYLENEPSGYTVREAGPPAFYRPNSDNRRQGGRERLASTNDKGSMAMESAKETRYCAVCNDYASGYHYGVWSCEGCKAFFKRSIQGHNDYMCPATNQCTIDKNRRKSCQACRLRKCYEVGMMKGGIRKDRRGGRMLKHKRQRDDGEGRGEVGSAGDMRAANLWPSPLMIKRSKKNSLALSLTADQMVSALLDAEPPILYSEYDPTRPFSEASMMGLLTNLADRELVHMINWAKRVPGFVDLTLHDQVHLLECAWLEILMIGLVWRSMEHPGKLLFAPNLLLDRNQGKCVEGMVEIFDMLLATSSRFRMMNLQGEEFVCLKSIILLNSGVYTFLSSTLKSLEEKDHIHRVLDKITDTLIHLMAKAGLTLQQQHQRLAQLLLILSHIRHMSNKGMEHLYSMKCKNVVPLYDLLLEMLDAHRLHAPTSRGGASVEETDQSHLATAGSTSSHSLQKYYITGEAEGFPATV

CCCOCC(C)O (centres undefined)
inactive: Potency [1] | Potency [2] | Potency [3] | Potency [4] | Potency [5] | Potency [6] | Potency [7] | Potency [8] | Potency [9] | Potency [10] | Potency [11] | Potency [12] | Potency [13] | Potency [14] | Potency [15] | Potency [16] | Potency [17] | Potency [18]

CC(C)c1ccc(C(C)C)cc1
inactive: Potency [1] | Potency [2] | Potency [3] | Potency [4] | Potency [5] | Potency [6] | Potency [7] | Potency [8] | Potency [9] | Potency [10] | Potency [11] | Potency [12] | Potency [19] | Potency [14] | Potency [15] | Potency [16] | Potency [17] | Potency [18]

CCCCCCCC(=O)O
inactive: Potency [1] | Potency [2] | Potency [3] | Potency [4] | Potency [5] | Potency [6] | Potency [7] | Potency [8] | Potency [9] | Potency [10] | Potency [11] | Potency [12] | Potency [19] | outcome [20] | Potency [14] | Potency [15] | Potency [16] | Potency [17] | Potency [18]

CC(=O)Nc1ccc(CC(=O)O)cc1
inactive: Potency [1] | Potency [2] | Potency [3] | Potency [4] | Potency [5] | Potency [6] | Potency [7] | Potency [8] | Potency [9] | Potency [10] | Potency [11] | Potency [12] | Potency [19] | outcome [20] | Potency [14] | Potency [15] | Potency [16] | Potency [17] | Potency [18]

CCCCCCC(=O)O
inactive: Potency [1] | Potency [2] | Potency [3] | Potency [4] | Potency [5] | Potency [6] | Potency [7] | Potency [8] | Potency [9] | Potency [10] | Potency [11] | Potency [12] | Potency [19] | Potency [14] | Potency [15] | Potency [16] | Potency [17] | Potency [18]

NC(=O)NC(N)=O
inactive: Potency [1] | Potency [2] | Potency [3] | Potency [4] | Potency [5] | Potency [6] | Potency [7] | Potency [8] | Potency [9] | Potency [10] | Potency [11] | Potency [12] | Potency [19] | Potency [14] | Potency [15] | Potency [16] | Potency [17] | Potency [18]

CCCCC(=O)O
inactive: Potency [1] | Potency [2] | Potency [3] | Potency [4] | Potency [5] | Potency [6] | Potency [7] | Potency [8] | Potency [9] | Potency [10] | Potency [11] | Potency [12] | Potency [19] | outcome [20] | Potency [14] | Potency [15] | Potency [16] | Potency [17] | Potency [18]

O=[N+]([O-])c1cc(C(F)(F)F)ccc1Cl
inactive: Potency [1] | Potency [2] | Potency [3] | Potency [4] | Potency [5] | Potency [6] | Potency [7] | Potency [8] | Potency [9] | Potency [10] | Potency [11] | Potency [12] | Potency [13] | Potency [14] | Potency [15] | Potency [16] | Potency [17] | Potency [18]

CC(=O)OC[C@H]1O[C@@](COC(C)=O)(O[C@H]2O[C@H](COC(C)=O)[C@@H](OC(C)=O)[C@H](OC(C)=O)[C@H]2OC(C)=O)[C@@H](OC(C)=O)[C@@H]1OC(C)=O
inactive: Potency [1] | Potency [2] | Potency [3] | Potency [4] | Potency [5] | Potency [6] | Potency [7] | Potency [8] | Potency [9] | Potency [10] | Potency [11] | outcome [20] | Potency [14] | Potency [15] | Potency [16] | Potency [17] | Potency [18]

c1cnc2c(c1)ccc1cccnc12
active: Potency [6] 3.5 µM and 8.71 µM and 9.77 µM | Potency [14] 19.5 µM and 24.3 µM and 27.3 µM | Potency [16] 24.6 µM | Potency [17] 13.8 µM and 68.6 µM and 43.3 µM | Potency [18] 3.09 µM and 24.3 µM and 21.7 µM
inactive: Potency [1] | Potency [2] | Potency [3] | Potency [4] | Potency [5] | Potency [7] | Potency [8] | Potency [9] | Potency [10] | Potency [15]

O=C(O)Cc1c[nH]c2ccccc12
inactive: Potency [1] | Potency [2] | Potency [3] | Potency [4] | Potency [5] | Potency [6] | Potency [7] | Potency [8] | Potency [9] | Potency [10] | Potency [11] | Potency [14] | Potency [15] | Potency [16] | Potency [17] | Potency [18]

CC(=O)c1nccs1
inactive: Potency [1] | Potency [2] | Potency [3] | Potency [4] | Potency [5] | Potency [6] | Potency [7] | Potency [8] | Potency [9] | Potency [10] | Potency [11] | Potency [19] | Potency [14] | Potency [15] | Potency [16] | Potency [17] | Potency [18]

CCCCCCCCCCCC(=O)N(C)CC(=O)O
inactive: cytotoxicity increase [1] 0.815% [at 6.97 µM] | Potency [2] | cytotoxicity increase [3] 2.96% [at 6.97 µM] | Potency [4] | Potency [5] | Potency [6] | Potency [7] | Potency [8] | Potency [9] | Potency [10] | Potency [11] | Potency [19] | Potency [14] | Potency [15] | Potency [16] | Potency [17] | Potency [18]

CC/C(C)=N/O
inactive: Potency [1] | Potency [2] | Potency [3] | Potency [4] | Potency [5] | Potency [6] | Potency [7] | Potency [8] | Potency [9] | Potency [10] | Potency [11] | Potency [14] | Potency [15] | Potency [16] | Potency [17] | Potency [18]

NC(=O)c1ncn([C@@H]2O[C@H](CO)[C@@H](O)[C@H]2O)n1
inactive: Potency [1] | Potency [2] | Potency [3] | Potency [4] | Potency [5] | Potency [6] | Potency [7] | Potency [8] | Potency [9] | Potency [10] | Potency [11] | outcome [20] | Potency [14] | Potency [15] | Potency [16] | Potency [17] | Potency [18]

CCCCC(CC)COC(=O)c1ccc(C(=O)OCC(CC)CCCC)cc1 (centres undefined)
inactive: Potency [1] | Potency [2] | Potency [3] | Potency [4] | Potency [5] | Potency [6] | Potency [7] | Potency [8] | Potency [9] | Potency [10] | Potency [11] | Potency [13] | Potency [14] | Potency [15] | Potency [16] | Potency [17] | Potency [18]
